From the supplement of paper PMC12669032
Values without a mark were called inactive.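 The calls were made as follows: active = AUC reduced over 20% with Padj below 0.05 in at least 2 of 3 replicates; inactive = otherwise.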

Columns and labels:
Assay in all cases: growth AUC relative to DMSO control (median of replicates) (fraction); higher = more growth (less inhibition), active = hit call of the paper
Settings in all cases: 20 µM; 24 h
Coprococcus comes = tested on: Coprococcus comes
In short: (§1)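 Gut bacterial monocultures were grown anaerobically at 37 °C in mGAM, starting at OD600 0.05, with 20 µM compound (1% DMSO) in round-bottom 96-well plates under pierced gas-permeable seals. OD600 was read hourly for 24 h. Area under the growth curve (minimum OD set to 0) was normalised to the plate median of DMSO controls, or to row and column medians on the industrial chemical plate. The value is the median of three biological replicates grown on separate days.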

Escherichia coli ED1a = tested on: Escherichia coli ED1a
In short: as §1

Escherichia coli IAI1 = tested on: Escherichia coli IAI1
In short: as §1

Eubacterium rectale = tested on: Eubacterium rectale
In short: as §1

[1] = tested on: Fusobacterium nucleatum subsp. animalis
In short: as §1

Lactobacillus gasseri = tested on: Lactobacillus gasseri
In short: as §1

Lactobacillus paracasei = tested on: Lactobacillus paracasei
In short: as §1

Odoribacter splanchnicus = tested on: Odoribacter splanchnicus
In short: as §1

[2] = tested on: Parabacteroides distasonis
In short: as §1

Parabacteroides merdae = tested on: Parabacteroides merdae
In short: as §1

Roseburia intestinalis = tested on: Roseburia intestinalis
In short: as §1

Streptococcus salivarius = tested on: Streptococcus salivarius
In short: as §1

| SMILES | growth AUC (Coprococcus comes) | growth AUC (Escherichia coli ED1a) | growth AUC (Escherichia coli IAI1) | growth AUC (Eubacterium rectale) | growth AUC [1] | growth AUC (Lactobacillus gasseri) | growth AUC (Lactobacillus paracasei) | growth AUC (Odoribacter splanchnicus) | growth AUC [2] | growth AUC (Parabacteroides merdae) | growth AUC (Roseburia intestinalis) | growth AUC (Streptococcus salivarius) |
| --- | --- | --- | --- | --- | --- | --- | --- | --- | --- | --- | --- | --- |
| COc1c(I)cc(C#N)cc1I | 0.973 | 1 | 0.975 | 1 | 0.981 | 0.895 | 0.911 | 1.03 | 0.966 | 0.944 | 0.989 | 0.982 |
| CC(C)Nc1nc(N)nc(Cl)n1 | 1.01 | 1.01 | 1.05 | 1.01 | 1.05 | 0.98 | 0.96 | 1.06 | 1.06 | 1.04 | 1.06 | 0.988 |
| CON=C(Cc1cccnc1)c1ccc(Cl)cc1Cl | 0.94 | 1 | 0.986 | 0.919 | 1.03 | 1.03 | 1.18 | 0.821 | 1.04 | 1.01 | 1.05 | 0.997 |
| CCCCCCCC/C=C\CCCCCCCCCCCCC | 1 | 0.987 | 1.03 | 0.946 | 0.961 | 1.08 | 0.875 | 0.968 | 1.01 | 0.991 | 1.07 | 1.03 |
| COC(=O)c1ccc(C)cc1C1=NC(C)(C(C)C)C(=O)N1 (racemic) | 0.993 | 0.969 | 0.97 | 1.03 | 0.916 | 0.931 | 0.959 | 1.07 | 1.03 | 0.976 | 0.934 | 0.97 |
| O=C(O)c1ccc(Cl)cc1Cl | 1 | 0.986 | 0.993 | 0.957 | 0.891 | 0.991 | 0.994 | 1.01 | 0.984 | 0.989 | 0.997 | 1 |
| CCc1cccc(C)c1N(C(=O)CS(=O)(=O)[O-])C(C)COC.[Na+] (configuration not stated) | 0.948 | 0.954 | 0.941 | 1.05 | 0.881 | 0.91 | 1.02 | 0.908 | 0.925 | 0.941 | 0.925 | 0.878 |
| CN1CCC[C@H]1c1cccnc1 | 0.984 | 0.99 | 1.01 | 0.978 | 0.98 | 0.941 | 0.991 | 0.989 | 1.02 | 0.993 | 0.933 | 0.949 |
| Clc1ccc(CSc2ccc(Cl)cc2)cc1 | 1.03 | 1 | 0.989 | 1.05 | 1.07 | 0.98 | 1.02 | 1.07 | 1 | 0.979 | 0.965 | 1.01 |
| COC1CCC2(CC1)NC(=O)C(c1cc(C)ccc1C)=C2O (configuration not stated) | 1.02 | 1.03 | 1.02 | 1.13 | 1.13 | 0.95 | 1.05 | 1.05 | 1.01 | 1.08 | 0.986 | 1.03 |
| Cc1cccc(C)c1O | 1 | 1.04 | 1 | 0.923 | 0.993 | 1.06 | 0.978 | 0.943 | 0.995 | 0.995 | 0.942 | 0.968 |
| CC(CNC(=S)[S-])NC(=S)[S-].[Zn+2] (mixture of isomers) | 1.04 | 0.997 | 0.983 | 1.15 | 1.08 | 0.956 | 1.14 | 0.945 | 1.01 | 1.02 | 0.979 | 0.988 |
| CC(C)(c1cc(Br)c(O)c(Br)c1)c1cc(Br)c(O)c(Br)c1 | 0.41 (active) | 1.04 | 0.997 | 0.0259 (active) | 0.465 (active) | 0.136 (active) | 0.0653 (active) | 0.0465 (active) | 0.0802 (active) | 0.151 (active) | 0.0954 (active) | 0.144 (active) |
| Cc1nn(C)c(OCC(=O)c2ccccc2)c1C(=O)c1ccc(Cl)cc1Cl | 1.02 | 0.995 | 1 | 1.04 | 1.02 | 1.02 | 0.991 | 0.961 | 0.674 (active) | 0.926 | 0.981 | 1.01 |
| COc1cc(OC)nc(NC(=O)NS(=O)(=O)c2c(-c3nnn(C)n3)cnn2C)n1 | 1.01 | 1.01 | 0.988 | 1.1 | 1.02 | 0.873 | 1.04 | 1.03 | 0.845 | 1.03 | 0.948 | 0.953 |
| COc1nc(C)nc(NC(=O)NS(=O)(=O)c2ccccc2OCCCl)n1 | 1.02 | 0.948 | 1 | 0.987 | 0.953 | 0.933 | 0.982 | 1 | 0.98 | 0.97 | 1 | 0.992 |
